Tests used:
Assay in all cases: DAPPL (digital affinity profiling via proximity ligation, sequencing); 10 mM Tris-HCl pH 7.5, 50 mM NaCl, 1 mM DTT, 4% glycerol, room temperature, 30 min; GST-TFs on glutathione beads, 16-mer random dsDNA library, 0.1% formaldehyde crosslink after washing; high values mean tight binding
[1] = molecular target: T1, FEV (Homo sapiens, UniProt Q99581 1-238); conditions: protein: recombinant; tags: N-terminal GST; dsDNA, one strand shown
T1 sequence: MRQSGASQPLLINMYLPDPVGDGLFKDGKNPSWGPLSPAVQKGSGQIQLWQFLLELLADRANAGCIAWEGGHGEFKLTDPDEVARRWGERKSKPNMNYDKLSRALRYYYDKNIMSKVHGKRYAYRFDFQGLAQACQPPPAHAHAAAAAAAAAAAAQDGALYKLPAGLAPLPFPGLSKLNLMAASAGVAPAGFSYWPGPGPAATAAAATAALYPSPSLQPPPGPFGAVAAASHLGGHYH
In short: (§1)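 Sequencing on an Illumina NextSeq500 followed washing, crosslinking with 0.1% formaldehyde, proximity ligation (BsaI/T4 ligase, 1 h, 37 °C) and PCR amplification of pools that had been incubated for 30 min at room temperature with 200 nmole of a random double-stranded 16-mer DNA library in Tris/NaCl/DTT/glycerol buffer. Each pool held DNA-barcoded human transcription factors, expressed in yeast as GST fusions and captured on glutathione beads, plus a tag-only sample. Binding signal is a hexamer's read frequency for a factor divided by its frequency in the tag-only sample.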

[2] = molecular target: ETV5 (Homo sapiens, UniProt P41161 1-510); conditions: protein: recombinant; tags: N-terminal GST; dsDNA, one strand shown
In short: as §1

[3] = molecular target: HSF1 (Homo sapiens, UniProt Q00613 1-529); conditions: protein: recombinant; tags: N-terminal GST; chain copies: 3; dsDNA, one strand shown
In short: as §1

[4] = molecular target: T2, SPIC (Homo sapiens, UniProt Q8N5J4 1-248); conditions: protein: recombinant; tags: N-terminal GST; dsDNA, one strand shown
T2 sequence: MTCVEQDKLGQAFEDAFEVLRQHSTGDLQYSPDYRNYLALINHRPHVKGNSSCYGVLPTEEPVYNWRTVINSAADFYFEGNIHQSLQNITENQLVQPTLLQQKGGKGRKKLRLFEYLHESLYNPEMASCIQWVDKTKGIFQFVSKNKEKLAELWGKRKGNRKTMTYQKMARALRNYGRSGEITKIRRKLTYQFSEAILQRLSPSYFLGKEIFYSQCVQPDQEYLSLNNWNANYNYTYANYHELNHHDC
In short: as §1

[5] = molecular target: ELF4 (Homo sapiens, UniProt Q99607 1-663); conditions: protein: recombinant; tags: N-terminal GST; dsDNA, one strand shown
In short: as §1

[6] = molecular target: T3, ELK4 (Homo sapiens, UniProt P28324-2 1-405); conditions: protein: recombinant; tags: N-terminal GST; dsDNA, one strand shown
T3 sequence: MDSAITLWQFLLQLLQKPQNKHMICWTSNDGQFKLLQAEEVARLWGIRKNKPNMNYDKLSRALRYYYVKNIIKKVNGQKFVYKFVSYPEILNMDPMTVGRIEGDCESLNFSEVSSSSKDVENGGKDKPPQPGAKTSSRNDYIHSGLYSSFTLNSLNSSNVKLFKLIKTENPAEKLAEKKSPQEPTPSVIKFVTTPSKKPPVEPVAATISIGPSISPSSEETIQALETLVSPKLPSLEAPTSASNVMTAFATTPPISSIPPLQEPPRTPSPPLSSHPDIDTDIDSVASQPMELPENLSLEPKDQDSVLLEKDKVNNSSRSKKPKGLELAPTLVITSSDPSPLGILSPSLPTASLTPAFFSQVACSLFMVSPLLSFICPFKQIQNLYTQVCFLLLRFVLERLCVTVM
In short: as §1

[7] = molecular target: T4, ETV2 (Homo sapiens, UniProt O00321 1-342); conditions: protein: recombinant; tags: N-terminal GST; dsDNA, one strand shown
T4 sequence: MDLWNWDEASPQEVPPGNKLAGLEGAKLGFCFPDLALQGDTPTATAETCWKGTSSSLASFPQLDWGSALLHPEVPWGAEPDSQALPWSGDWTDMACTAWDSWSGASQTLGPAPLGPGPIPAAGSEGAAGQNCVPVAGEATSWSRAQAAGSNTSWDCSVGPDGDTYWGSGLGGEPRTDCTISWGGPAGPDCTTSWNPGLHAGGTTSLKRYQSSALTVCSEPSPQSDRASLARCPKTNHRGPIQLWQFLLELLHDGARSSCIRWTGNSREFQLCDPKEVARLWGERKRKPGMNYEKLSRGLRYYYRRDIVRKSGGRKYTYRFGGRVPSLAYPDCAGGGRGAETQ
In short: as §1

[8] = molecular target: T5, ELF3 (Homo sapiens, UniProt P78545 1-371); conditions: protein: recombinant; tags: N-terminal GST; dsDNA, one strand shown
T5 sequence: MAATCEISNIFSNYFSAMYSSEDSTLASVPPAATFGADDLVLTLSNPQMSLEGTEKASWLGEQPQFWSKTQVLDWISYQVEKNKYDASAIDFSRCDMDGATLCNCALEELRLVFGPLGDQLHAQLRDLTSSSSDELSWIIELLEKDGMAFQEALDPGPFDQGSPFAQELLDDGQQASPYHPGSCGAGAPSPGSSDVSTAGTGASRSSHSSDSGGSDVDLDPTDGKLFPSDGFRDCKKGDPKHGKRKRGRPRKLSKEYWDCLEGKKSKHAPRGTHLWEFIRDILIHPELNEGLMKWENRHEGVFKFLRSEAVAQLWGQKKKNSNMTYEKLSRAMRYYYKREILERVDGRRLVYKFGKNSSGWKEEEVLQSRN
In short: as §1

[9] = molecular target: CRX (Homo sapiens, UniProt O43186 1-299); conditions: protein: recombinant; tags: N-terminal GST; dsDNA, one strand shown
In short: as §1

[10] = molecular target: ETV1 (Homo sapiens, UniProt P50549 1-477); conditions: protein: recombinant; tags: N-terminal GST; dsDNA, one strand shown
In short: as §1

[11] = molecular target: T6, ERF (Homo sapiens, UniProt P50548 1-548); conditions: protein: recombinant; tags: N-terminal GST; dsDNA, one strand shown
T6 sequence: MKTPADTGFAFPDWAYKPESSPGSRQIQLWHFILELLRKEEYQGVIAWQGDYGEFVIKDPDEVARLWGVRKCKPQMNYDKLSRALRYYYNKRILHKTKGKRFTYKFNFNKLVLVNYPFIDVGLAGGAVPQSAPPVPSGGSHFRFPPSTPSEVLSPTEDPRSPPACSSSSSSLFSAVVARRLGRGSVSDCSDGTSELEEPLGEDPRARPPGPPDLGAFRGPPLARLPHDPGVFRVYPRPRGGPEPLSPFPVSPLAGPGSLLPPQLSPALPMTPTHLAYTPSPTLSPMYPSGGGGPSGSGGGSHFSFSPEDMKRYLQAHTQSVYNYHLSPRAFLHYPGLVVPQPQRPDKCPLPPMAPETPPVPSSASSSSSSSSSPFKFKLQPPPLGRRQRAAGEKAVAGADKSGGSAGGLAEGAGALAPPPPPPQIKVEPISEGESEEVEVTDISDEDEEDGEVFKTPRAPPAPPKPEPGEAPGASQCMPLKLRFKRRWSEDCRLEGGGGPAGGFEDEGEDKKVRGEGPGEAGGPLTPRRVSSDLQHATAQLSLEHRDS
In short: as §1

[12] = molecular target: T7, ETV3L (Homo sapiens, UniProt Q6ZN32 1-361); conditions: protein: recombinant; tags: N-terminal GST; dsDNA, one strand shown
T7 sequence: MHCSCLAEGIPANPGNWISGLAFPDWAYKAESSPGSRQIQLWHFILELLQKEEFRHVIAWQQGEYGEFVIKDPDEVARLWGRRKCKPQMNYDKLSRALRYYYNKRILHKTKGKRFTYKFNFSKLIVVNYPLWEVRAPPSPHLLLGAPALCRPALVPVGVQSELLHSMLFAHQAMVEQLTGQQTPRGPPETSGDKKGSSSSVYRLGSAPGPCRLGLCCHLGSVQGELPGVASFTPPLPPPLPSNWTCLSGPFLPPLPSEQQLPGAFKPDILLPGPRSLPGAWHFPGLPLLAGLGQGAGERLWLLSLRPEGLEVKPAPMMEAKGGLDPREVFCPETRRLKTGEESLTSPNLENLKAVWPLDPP
In short: as §1

[13] = molecular target: T8, ETS2 (Homo sapiens, UniProt P15036 1-469); conditions: protein: recombinant; tags: N-terminal GST; dsDNA, one strand shown
T8 sequence: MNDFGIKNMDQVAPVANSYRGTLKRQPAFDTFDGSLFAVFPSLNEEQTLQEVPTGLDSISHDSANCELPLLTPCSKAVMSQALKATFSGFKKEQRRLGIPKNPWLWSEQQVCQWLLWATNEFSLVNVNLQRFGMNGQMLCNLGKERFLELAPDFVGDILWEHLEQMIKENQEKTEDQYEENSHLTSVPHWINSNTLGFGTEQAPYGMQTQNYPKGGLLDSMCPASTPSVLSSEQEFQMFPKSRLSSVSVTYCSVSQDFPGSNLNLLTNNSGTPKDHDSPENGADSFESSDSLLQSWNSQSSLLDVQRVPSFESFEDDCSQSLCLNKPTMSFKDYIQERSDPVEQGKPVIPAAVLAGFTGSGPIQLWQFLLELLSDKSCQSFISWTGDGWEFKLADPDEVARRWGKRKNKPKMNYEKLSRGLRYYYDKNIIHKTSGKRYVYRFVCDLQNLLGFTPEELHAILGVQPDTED
In short: as §1

[14] = molecular target: T9, SPDEF (Homo sapiens, UniProt O95238 1-335); conditions: protein: recombinant; tags: N-terminal GST; dsDNA, one strand shown
T9 sequence: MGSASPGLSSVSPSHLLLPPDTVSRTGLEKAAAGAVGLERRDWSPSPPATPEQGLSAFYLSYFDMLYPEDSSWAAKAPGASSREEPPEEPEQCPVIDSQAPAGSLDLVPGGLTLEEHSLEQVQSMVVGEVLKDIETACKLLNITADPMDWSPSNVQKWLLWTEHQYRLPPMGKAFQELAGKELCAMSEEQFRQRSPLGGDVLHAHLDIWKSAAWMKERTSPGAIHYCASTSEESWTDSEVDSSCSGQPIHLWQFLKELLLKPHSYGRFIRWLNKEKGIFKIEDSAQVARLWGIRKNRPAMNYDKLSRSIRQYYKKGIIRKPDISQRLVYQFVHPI
In short: as §1

[15] = molecular target: T10, ETV7 (Homo sapiens, UniProt Q9Y603 1-341); conditions: protein: recombinant; tags: N-terminal GST; dsDNA, one strand shown
T10 sequence: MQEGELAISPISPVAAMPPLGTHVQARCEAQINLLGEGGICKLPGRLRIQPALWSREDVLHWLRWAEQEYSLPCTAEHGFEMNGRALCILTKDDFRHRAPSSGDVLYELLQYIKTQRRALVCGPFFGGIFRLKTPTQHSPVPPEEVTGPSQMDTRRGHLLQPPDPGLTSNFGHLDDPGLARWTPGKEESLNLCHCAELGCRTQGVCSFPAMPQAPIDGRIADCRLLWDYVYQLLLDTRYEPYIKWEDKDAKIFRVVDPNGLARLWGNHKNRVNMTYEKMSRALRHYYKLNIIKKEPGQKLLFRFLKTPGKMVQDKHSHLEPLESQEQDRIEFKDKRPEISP
In short: as §1

[16] = molecular target: T11, ELF5 (Homo sapiens, UniProt Q9UKW6-2 1-255); conditions: protein: recombinant; tags: N-terminal GST; dsDNA, one strand shown
T11 sequence: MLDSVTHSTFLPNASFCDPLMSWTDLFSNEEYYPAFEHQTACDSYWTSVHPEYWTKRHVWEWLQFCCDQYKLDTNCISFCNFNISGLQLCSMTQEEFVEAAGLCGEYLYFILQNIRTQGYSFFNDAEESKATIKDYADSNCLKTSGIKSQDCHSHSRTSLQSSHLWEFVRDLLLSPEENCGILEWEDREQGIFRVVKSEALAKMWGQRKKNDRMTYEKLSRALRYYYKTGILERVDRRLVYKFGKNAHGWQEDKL
In short: as §1

[17] = molecular target: T12, ETV3 (Homo sapiens, UniProt P41162-2 1-143); conditions: protein: recombinant; tags: N-terminal GST; dsDNA, one strand shown
T12 sequence: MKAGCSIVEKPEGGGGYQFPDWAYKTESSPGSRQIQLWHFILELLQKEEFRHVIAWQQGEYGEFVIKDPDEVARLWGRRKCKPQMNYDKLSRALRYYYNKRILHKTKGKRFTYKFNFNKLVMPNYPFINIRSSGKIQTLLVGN
In short: as §1

[18] = molecular target: ETV6 (Homo sapiens, UniProt P41212 1-452); conditions: protein: recombinant; tags: N-terminal GST; dsDNA, one strand shown
In short: as §1

Chain of ETV1 (P50549 whole entry): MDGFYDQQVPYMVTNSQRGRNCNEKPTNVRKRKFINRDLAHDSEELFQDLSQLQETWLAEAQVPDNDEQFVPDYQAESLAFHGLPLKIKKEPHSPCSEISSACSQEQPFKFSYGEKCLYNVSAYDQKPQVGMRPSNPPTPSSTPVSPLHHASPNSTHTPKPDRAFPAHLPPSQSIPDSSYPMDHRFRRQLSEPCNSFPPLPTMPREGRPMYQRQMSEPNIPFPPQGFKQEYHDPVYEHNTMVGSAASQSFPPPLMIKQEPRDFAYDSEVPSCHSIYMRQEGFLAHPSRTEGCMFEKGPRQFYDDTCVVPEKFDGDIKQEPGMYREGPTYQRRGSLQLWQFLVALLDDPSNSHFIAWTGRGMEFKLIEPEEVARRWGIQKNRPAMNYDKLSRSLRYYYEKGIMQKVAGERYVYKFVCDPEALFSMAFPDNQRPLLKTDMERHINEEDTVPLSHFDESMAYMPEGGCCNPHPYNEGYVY
Chain of ELF4 (Q99607 whole entry): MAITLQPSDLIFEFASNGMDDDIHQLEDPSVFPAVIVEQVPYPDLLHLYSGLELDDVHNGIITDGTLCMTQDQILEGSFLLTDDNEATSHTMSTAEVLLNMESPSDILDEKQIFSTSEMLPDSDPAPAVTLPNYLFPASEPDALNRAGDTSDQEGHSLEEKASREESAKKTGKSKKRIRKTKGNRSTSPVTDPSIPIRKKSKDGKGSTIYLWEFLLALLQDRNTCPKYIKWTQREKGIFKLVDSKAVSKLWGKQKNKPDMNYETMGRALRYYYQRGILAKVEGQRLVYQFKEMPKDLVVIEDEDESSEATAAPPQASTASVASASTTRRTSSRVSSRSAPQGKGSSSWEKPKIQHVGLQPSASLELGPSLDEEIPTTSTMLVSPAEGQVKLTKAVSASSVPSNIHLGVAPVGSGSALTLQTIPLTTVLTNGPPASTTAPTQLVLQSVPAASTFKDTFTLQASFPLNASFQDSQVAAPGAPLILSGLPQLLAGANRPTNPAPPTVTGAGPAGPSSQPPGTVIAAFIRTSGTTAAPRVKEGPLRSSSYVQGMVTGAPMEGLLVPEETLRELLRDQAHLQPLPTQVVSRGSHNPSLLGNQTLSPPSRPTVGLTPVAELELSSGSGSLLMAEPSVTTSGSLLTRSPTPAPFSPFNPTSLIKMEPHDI
Chain of ETV5 (P41161 whole entry): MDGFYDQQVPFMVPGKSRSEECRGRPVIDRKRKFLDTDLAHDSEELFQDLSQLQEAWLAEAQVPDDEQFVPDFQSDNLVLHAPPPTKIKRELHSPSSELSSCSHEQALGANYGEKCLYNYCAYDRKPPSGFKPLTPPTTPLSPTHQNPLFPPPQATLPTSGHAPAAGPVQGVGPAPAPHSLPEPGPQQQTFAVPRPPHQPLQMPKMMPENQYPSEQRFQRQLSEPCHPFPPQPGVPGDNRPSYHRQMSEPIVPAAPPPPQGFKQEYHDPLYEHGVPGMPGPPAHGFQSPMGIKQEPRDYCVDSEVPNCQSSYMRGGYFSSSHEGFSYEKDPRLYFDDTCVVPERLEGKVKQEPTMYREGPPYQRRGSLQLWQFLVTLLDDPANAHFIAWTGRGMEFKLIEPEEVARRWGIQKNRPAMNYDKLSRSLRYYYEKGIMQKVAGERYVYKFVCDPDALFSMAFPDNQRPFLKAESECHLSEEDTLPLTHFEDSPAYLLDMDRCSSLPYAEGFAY
Chain of CRX (O43186 whole entry): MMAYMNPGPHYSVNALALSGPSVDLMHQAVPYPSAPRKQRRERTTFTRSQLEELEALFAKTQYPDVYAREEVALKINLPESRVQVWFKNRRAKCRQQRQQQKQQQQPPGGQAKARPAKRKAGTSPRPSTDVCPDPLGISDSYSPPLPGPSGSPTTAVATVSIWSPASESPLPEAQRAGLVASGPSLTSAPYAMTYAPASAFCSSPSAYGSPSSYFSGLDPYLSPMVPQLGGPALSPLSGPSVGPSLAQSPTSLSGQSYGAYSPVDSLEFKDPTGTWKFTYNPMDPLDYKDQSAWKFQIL
Chain of HSF1 (Q00613 whole entry): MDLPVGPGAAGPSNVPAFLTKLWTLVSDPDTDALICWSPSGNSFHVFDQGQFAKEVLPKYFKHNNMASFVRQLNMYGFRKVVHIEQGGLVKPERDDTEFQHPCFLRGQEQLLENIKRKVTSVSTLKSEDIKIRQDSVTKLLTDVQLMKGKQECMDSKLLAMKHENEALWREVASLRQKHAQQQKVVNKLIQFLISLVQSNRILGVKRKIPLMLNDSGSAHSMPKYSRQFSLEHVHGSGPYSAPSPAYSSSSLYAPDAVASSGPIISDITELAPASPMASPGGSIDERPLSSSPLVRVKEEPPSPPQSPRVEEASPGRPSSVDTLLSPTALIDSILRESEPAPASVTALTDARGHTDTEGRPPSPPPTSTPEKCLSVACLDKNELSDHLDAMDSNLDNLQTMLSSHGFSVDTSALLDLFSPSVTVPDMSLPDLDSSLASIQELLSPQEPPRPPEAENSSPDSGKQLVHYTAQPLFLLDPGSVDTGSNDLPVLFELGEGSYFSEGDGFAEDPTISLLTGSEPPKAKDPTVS
Chain of ETV6 (P41212 whole entry): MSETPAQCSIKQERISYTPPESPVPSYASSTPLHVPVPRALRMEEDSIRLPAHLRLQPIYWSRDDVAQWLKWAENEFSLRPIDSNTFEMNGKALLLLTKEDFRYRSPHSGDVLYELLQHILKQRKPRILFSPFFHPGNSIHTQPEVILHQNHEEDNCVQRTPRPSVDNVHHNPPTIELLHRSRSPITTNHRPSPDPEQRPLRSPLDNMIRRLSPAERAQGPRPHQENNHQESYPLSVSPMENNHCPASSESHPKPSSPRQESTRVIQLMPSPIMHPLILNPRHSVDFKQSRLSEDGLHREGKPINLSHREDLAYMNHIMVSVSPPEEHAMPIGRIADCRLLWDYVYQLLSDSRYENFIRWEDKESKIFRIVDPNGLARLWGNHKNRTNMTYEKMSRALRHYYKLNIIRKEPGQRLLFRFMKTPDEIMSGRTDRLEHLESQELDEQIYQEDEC

With CTCGTA the binding signal [1] was 1.33 fold enrichment (6-mer frequency, TF over GST control), the binding signal [2] was 1.29 fold enrichment (6-mer frequency, TF over GST control) and the binding signal [3] was 1.77 fold enrichment (6-mer frequency, TF over GST control). For the same sequence, the binding signal [4] was 1.25 fold enrichment (6-mer frequency, TF over GST control), the binding signal [5] was 1.35 fold enrichment (6-mer frequency, TF over GST control) and the binding signal [6] was 1.16 fold enrichment (6-mer frequency, TF over GST control). For the same sequence, the binding signal [7] was 1.44 fold enrichment (6-mer frequency, TF over GST control), the binding signal [8] was 1.39 fold enrichment (6-mer frequency, TF over GST control) and the binding signal [9] was 1.38 fold enrichment (6-mer frequency, TF over GST control). For the same sequence, the binding signal [10] was 1.35 fold enrichment (6-mer frequency, TF over GST control), the binding signal [11] was 1.23 fold enrichment (6-mer frequency, TF over GST control) and the binding signal [12] was 1.43 fold enrichment (6-mer frequency, TF over GST control). The binding signal [13] was 1.37 fold enrichment (6-mer frequency, TF over GST control), the binding signal [14] was 1.2 fold enrichment (6-mer frequency, TF over GST control) and the binding signal [15] was 1.11 fold enrichment (6-mer frequency, TF over GST control). The binding signal [16] was 1.28 fold enrichment (6-mer frequency, TF over GST control), the binding signal [17] was 1.23 fold enrichment (6-mer frequency, TF over GST control) and the binding signal [18] was 1.2 fold enrichment (6-mer frequency, TF over GST control).

Reference: publication PMC7862700, “An all-to-all approach to the identification of sequence-specific readers for epigenetic DNA modifications on cytosine”
